Active and inactive are the calls of the source.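 The calls were made as follows, unless noted: active = mean z-score across replicates of 1.96 or higher in either the MELAS or the Rieske mutant cell line; inactive = the rest.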 Where a SMILES comes first, the peptide text is derived from it. Bridges are numbered along the chain shown (N, C = ends). [ ]: non-standard residue; d: D form. The star is where a group is joined. Heptanoyl(5-Me) = CCC(C)CCCC(=O)*; Dab = NCC[C@H](N)C(=O)O

We go through 35 compounds from PubChem BioAssay.

Assay [1] can be described thus: MELAS cybrid and Rieske KO viability enhancers – cell-based, MELAS cybrids, Rieske KO mouse fibroblasts, CellTiter-Glo, primary screen (AID 1508586).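 Also: z relative to plate mean and SD of compound and empty wells.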 Conditions: low glucose.
A short description of assay [2]: galactose survival enhancers in mitochondrial complex I cybrids – cell-based, galactose medium, ATP luminescence, primary screen (AID 1645843;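 active = z-score of at least 1.8 in each of two replicates, scored against plate mean and spread of sample wells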;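 also: positive z means more ATP and so rescue of galactose-driven cybrid death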). Conditions: complex I mutant cybrid cells, 72 h, stronger effect = higher value.
Assay [3] in a line: blockers of cellular phospholipid synthesis – cell-based, LOPAC library, screen 4, primary screen (AID 1347384; call rule not given here). Conditions: animal cells, phospholipid biosynthesis inhibition screen; at 10 µM.
The subject of assay [4] is Hepatitis C virus NS3 helicase. Briefly: blockers of NS3h binding to ssDNA – biochemical, fluorescence polarization, LOPAC1280 library, primary screen (AID 687035; in the data active = inhibition above about 37%). The conditions noted are these: Purified HCV NS3 helicase, Cy5-dT15 ssDNA binding fluorescence polarization; stronger effect = higher value; concentration not given here.
A short description of assay [5]: compounds altering Cy5-DNA-NS3h complex signal – biochemical, LOPAC1280, artefact control for HCV NS3 helicase inhibitor project (AID 687037; call rule not given here). Conditions: Cy5-DNA-NS3h complex fluorescence interference counterscreen.
Assay [6] has as its target NAD(+) hydrolase SARM1 (Homo sapiens) (UniProt Q6SZW1). Description: blocking NAD cleavage by SARM1 SAM-TIR – cell lysate, NAD-Glo luminescence (AID 1508614;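 active = compound whose remaining NAD level is above about 45 nM, limit read from the data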;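 also: higher remaining NAD means stronger inhibition of SARM1 NADase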). The conditions noted are these: SAM-TIR HEK293T lysate NADase, at 1 µM, stronger effect = higher value.
Where [7] appears, read: MELAS cybrid survival, CellTiter-Glo 48 h, stronger effect = higher value.
[8] abbreviates: Rieske KO mouse fibroblast survival, CellTiter-Glo 72 h.

Sequence of NAD(+) hydrolase SARM1 (Homo sapiens) (Q6SZW1 whole entry, looked up): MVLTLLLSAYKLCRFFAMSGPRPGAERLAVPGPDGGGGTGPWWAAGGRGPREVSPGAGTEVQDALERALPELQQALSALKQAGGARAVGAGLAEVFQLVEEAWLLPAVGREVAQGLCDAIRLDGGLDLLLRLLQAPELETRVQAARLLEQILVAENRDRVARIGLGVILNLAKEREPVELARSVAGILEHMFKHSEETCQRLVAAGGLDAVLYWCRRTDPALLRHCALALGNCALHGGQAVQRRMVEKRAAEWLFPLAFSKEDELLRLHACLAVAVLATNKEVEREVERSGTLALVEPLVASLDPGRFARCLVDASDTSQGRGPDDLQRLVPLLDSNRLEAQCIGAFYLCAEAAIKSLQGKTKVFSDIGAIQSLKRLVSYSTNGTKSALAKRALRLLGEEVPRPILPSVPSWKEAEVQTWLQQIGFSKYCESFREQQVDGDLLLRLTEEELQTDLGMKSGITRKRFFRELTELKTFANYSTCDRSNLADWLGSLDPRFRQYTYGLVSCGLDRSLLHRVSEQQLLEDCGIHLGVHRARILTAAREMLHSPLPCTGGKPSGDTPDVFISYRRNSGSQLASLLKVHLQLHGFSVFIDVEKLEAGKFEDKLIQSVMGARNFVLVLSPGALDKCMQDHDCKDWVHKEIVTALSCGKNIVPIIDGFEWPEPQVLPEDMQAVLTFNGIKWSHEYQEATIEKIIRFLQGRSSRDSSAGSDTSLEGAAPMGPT

`COc1cc(/C=C/CN2CC(=O)N(C(C)C)CC(OCc3noc(C)n3)C2)ccc1O` (centres undefined): the z-score was -0.167 (inactive) in assay [1] (setting [7]), -0.562 in assay [1] (setting [8]) and -1.32 (inactive) in assay [2].

Take `COc1c(O[C@@H]2O[C@H](CO)[C@@H](O)[C@H](O)[C@H]2O)cc2c(c1OC)-c1ccc(SC)c(=O)cc1[C@@H](NC(C)=O)CC2`: the z-score is 0.122 (inactive) in assay [1] (setting [7]) and 0.151 in assay [1] (setting [8]).

On to `CC[C@H]1OC(=O)C[C@@H](O)[C@H](C)[C@@H](O[C@@H]2O[C@H](C)[C@@H](O[C@H]3CC(C)(O)[C@@H](O)[C@H](C)O3)[C@H](N(C)C)[C@H]2O)[C@@H](CC=O)C[C@@H](C)C(=O)/C=C/C(C)=C/[C@@H]1CO[C@@H]1O[C@H](C)[C@@H](O)[C@@H](OC)[C@H]1OC` (some centres undefined), for which the z-score in assay [1] (setting [7]) is 0.259 (inactive); in assay [1] (setting [8]), -0.21.

Regarding `COc1ccc(C[C@@H]2c3cc(OC)c(OC)cc3CC[N@+]2(C)CCC(=O)OCCCCCOC(=O)CC[N@@+]2(C)CCc3cc(OC)c(OC)cc3[C@H]2Cc2ccc(OC)c(OC)c2)cc1OC`, the z-score in assay [1] (setting [7]) was -1.09 (inactive); in assay [1] (setting [8]) it was -0.143.

`CCCCCc1ccc(/C=C/C(=O)Nc2cc(Cl)ccc2C(=O)O)cc1`: in assay [3], the compound was called inactive.

`COc1cc(Br)c(C[N+]2(CCOCCC3CC[C@H]4C[C@@H]3C4(C)C)CCOCC2)cc1OC` (some centres undefined): the figures for the z-score in assay [1] (setting [7]) and in assay [1] (setting [8]) were -1.55 (inactive) and 0.547, respectively.

Take `CCOC([O-])=Nc1c[n+](N2CCOCC2)no1`: the inhibition in assay [4] was -3% (inactive). In addition, in assay [5], the fluorescence ratio (interference) is 1 (inactive). The call in assay [3] was inactive.

As to `COc1cccc2c1C(=O)c1c(O)c3c(c(O)c1C2=O)C[C@@](O)(C(=O)CO)C[C@@H]3O[C@@H]1C[C@H](N)[C@@H](O)[C@H](C)O1`, the figures for the z-score in assay [1] (setting [7]) and in assay [1] (setting [8]) were 6.67 (active) and -1.72, respectively.

On to `CCC(C)CCCC(=O)N[C@@H](CCN)C(=O)N[C@H](C(=O)N[C@@H](CCN)C(=O)N[C@H]1CCNC(=O)[C@H]([C@@H](C)O)NC(=O)[C@H](CCN)NC(=O)[C@H](CCN)NC(=O)[C@H](CC(C)C)NC(=O)[C@@H](CC(C)C)NC(=O)[C@H](CCN)NC1=O)[C@@H](C)O` (stereo partly drawn) ({Heptanoyl(5-Me)}-[Dab]T[Dab][Dab][Dab][dL]L[Dab][Dab]T; lactam 4-C), for which the results for the z-score in assay [1] (setting [7]) and in assay [1] (setting [8]) were -0.0594 (inactive) and 0.188, respectively.

For the compound `Nc1nc(NC2CC2)c2ncn([C@H]3C=C[C@@H](CO)C3)c2n1`, the z-score in assay [1] (setting [7]) is 1.09 (inactive); in assay [1] (setting [8]), -0.0348. For the same compound, the remaining NAD in assay [6] was 10 nM (inactive).

Turning to `CN1C[C@H](C(=O)N[C@]2(C)O[C@@]3(O)[C@@H]4CCCN4C(=O)[C@H](Cc4ccccc4)N3C2=O)CC2c3cccc4[nH]cc(c34)C[C@H]21` (mixture of isomers), the z-score in assay [1] (setting [7]) was 0.0487 (inactive); in assay [1] (setting [8]), 0.764.

For the compound `Cc1cc(=O)c(C(=O)N[C@@H](C(=O)N[C@@H]2C(=O)N3C(C(=O)O)=C(CSc4nnnn4C)CS[C@H]23)c2ccc(O)cc2)c[nH]1`, the z-score is 0.177 (inactive) in assay [1] (setting [7]) and -0.0348 in assay [1] (setting [8]). In addition, in assay [6], the remaining NAD is 10 nM (inactive).

`CN1[C@@H]2CC[C@@H]1CC(OC(=O)C(CO)c1ccccc1)C2` (some centres undefined): the z-score in assay [1] (setting [7]) was 0.0633 (inactive); in assay [1] (setting [8]), -0.0663.

With `CCCCNC(=O)[C@@H]1C[C@H](CN2CCOCC2)CN(Cc2ccc3ccccc3c2)C1`, the z-score is 0.321 (inactive) in assay [1] (setting [7]), 0.627 in assay [1] (setting [8]) and -0.385 (inactive) in assay [2].

Turning to `C=Cc1c(C)c2cc3nc(cc4[nH]c(cc5nc(cc1[nH]2)C(C)=C5CCC(=O)O)c(CCC(=O)OC)c4C)[C@@]1(C)C3=CC=C(C(=O)OC)C1C(=O)OC` (some centres undefined), the z-score was 1.85 (inactive) in assay [1] (setting [7]) and 1.33 in assay [1] (setting [8]).

With `Cc1ccc(-c2cc(C(=O)N3CCSCC3)cc(S(=O)(=O)N3CCOCC3)c2)s1`, the z-score in assay [1] (setting [7]) is -0.321 (inactive); in assay [1] (setting [8]), -0.0192; in assay [2], 0.905 (inactive).

As for `Nc1nc(CC(=O)Nc2ccc(CCNC[C@H](O)c3ccccc3)cc2)cs1`, the values for the z-score in assay [1] (setting [7]) and in assay [1] (setting [8]) were 0.235 (inactive) and 0.0504, respectively.

For `O=CN(O)CCCP(=O)(O)O`, the result in assay [3] was inactive.

As to `C#C[C@]1(OC(C)=O)CC[C@H]2[C@@H]3CCC4=CC(=NO)CC[C@@H]4[C@H]3CC[C@@]21CC`, the z-score is 0.995 (inactive) in assay [1] (setting [7]) and 0.685 in assay [1] (setting [8]).

For the compound `N[C@@H](C(=O)N[C@@H]1C(=O)N2C(C(=O)O)=C(Cl)CC[C@H]12)c1ccccc1`, the z-score in assay [1] (setting [7]) was 0.0513 (inactive); in assay [1] (setting [8]) it was -0.0591.

`C[N+]1(C)[C@@H]2CC(OC(=O)C(CO)c3ccccc3)C[C@H]1[C@@H]1O[C@@H]12` (some centres undefined): the z-score in assay [1] (setting [7]) was -0.282 (inactive); in assay [1] (setting [8]), 0.781.

In the case of `CC=C(C)C(=O)O[C@H]1[C@H](OC(C)=O)C2(CO)C(CC1(C)C)C1=CCC3C4(C)CCC(OC5O[C@H](C(=O)O)[C@@H](O[C@@H]6O[C@H](CO)[C@@H](O)[C@H](O)[C@H]6O)[C@H](O)[C@H]5O[C@@H]5O[C@H](CO)C(O)[C@H](O)[C@H]5O)[C@](C)(CO)C4CCC3(C)[C@]1(C)C[C@H]2O` (some centres undefined), the z-score stood at 0.702 in assay [1] (setting [7]) and 2.95 in assay [1] (setting [8]).

As for `O.O.[NH2-].[NH2-].[NH2-].[NH2-].[NH2-].[NH2-].[NH2-].[NH2-].[NH2-].[NH2-].[NH2-].[NH2-].[NH2-].[NH2-].[Ru+4].[Ru+5].[Ru+5]`, the compound was classed as inactive in assay [3].

Regarding `CC(=O)[C@@]12OC(C)(c3ccccc3)O[C@@H]1C[C@H]1[C@@H]3CCC4=CC(=O)CC[C@]4(C)[C@H]3CC[C@@]12C` (some centres undefined), the z-score in assay [1] (setting [7]) is 0.905 (inactive); in assay [1] (setting [8]), 1.8.

Take `CCOC(=O)c1csc(CCNC2CCc3c(c(C(=O)N4CCc5ccccc5C4)nn3C)C2)n1` (centres undefined): the z-score in assay [1] (setting [7]) was -0.249 (inactive); in assay [1] (setting [8]) it was 0.117; in assay [2], -1.24 (inactive).

`COCc1ccc(C(=O)N2CCc3c(cc(-c4ccncc4)c(=O)n3CCN3CCCCC3)C2)o1`: the z-score in assay [1] (setting [7]) was -0.345 (inactive); in assay [1] (setting [8]), 0.626; in assay [2] it was 0.77 (inactive).

Consider `CCC(C)C(=O)Nc1c(C(=O)OC)n(CC2CCCO2)c2ncc(NC3CCSC3)cc12` (centres undefined), for which the z-score in assay [1] (setting [7]) was -0.0694 (inactive); in assay [1] (setting [8]), 1.01; in assay [2], -0.775 (inactive).

In the case of `Cn1ccnc1CN1C[C@@H](CN2CCOCC2)C[C@@H](C(=O)N2CCCC2)C1`, the z-score in assay [1] (setting [7]) was 0.188 (inactive); in assay [1] (setting [8]) it was 0.125; in assay [2], -0.64 (inactive).

For `COC(=O)c1c(NC(=O)c2ccoc2)c2cc(NC(C)CSC)cnc2n1Cc1ccccc1` (centres undefined), the z-score was -1.27 (inactive) in assay [1] (setting [7]), 0.841 in assay [1] (setting [8]) and -1.28 (inactive) in assay [2].

With `CN1C(=O)N(CCCc2ccncc2)C(=O)C12CCN(C1CCSCC1)CC2`, the results for the z-score in assay [1] (setting [7]), in assay [1] (setting [8]) and in assay [2] were -0.208 (inactive), -0.033 and 1.08 (inactive), respectively.

For the compound `CN(C)c1ncc(CN2CCc3c(cc(Cc4ccccc4)c(=O)n3Cc3ccc(F)cc3)C2)s1`, the z-score is -0.5 (inactive) in assay [1] (setting [7]), 0.0943 in assay [1] (setting [8]) and -0.525 (inactive) in assay [2].

As for `CN(C)C1CCN(C(=O)c2cc(-c3ccccc3)cc(S(=O)(=O)N3CCSCC3)c2)C1` (centres undefined), the z-score was 0.666 (inactive) in assay [1] (setting [7]), 0.00446 in assay [1] (setting [8]) and 0.465 (inactive) in assay [2].

`CC(C)CNC(=O)[C@@H]1C[C@H](CN2CCOCC2)CN(Cc2ccncc2)C1`: the z-score in assay [1] (setting [7]) is -0.456 (inactive); in assay [1] (setting [8]), -0.738; in assay [2], -0.6 (inactive).

With `Cc1cnc(CNC(=O)c2cc(-c3ccccc3)cc(S(=O)(=O)N3CCN(C)CC3)c2)cn1`, the z-score in assay [1] (setting [7]) was 0.213 (inactive); in assay [1] (setting [8]), -0.355; in assay [2], -0.045 (inactive).

As for `COC(=O)CCN1CC(OCc2cccc(OC)c2)CN(C(=O)CCc2cccs2)CC1=O` (centres undefined), the z-score in assay [1] (setting [7]) was -0.467 (inactive); in assay [1] (setting [8]), -0.256; in assay [2], 0.52 (inactive).
